Test results as given in PubChem BioAssay AID588473 (Sanford-Burnham Center for Chemical Genomics, 2011).
In all, about 350,000 compounds went through this assay and about 1,600 (0.46%) were called active.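 How the source made its calls: active means activation of at least 50%, plus an integration ratio under a set limit after plate pattern correction; inactive means the rest.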 The sample as a whole holds a higher share of actives than the screen did.

What follows are molecules tested on CRF-binding protein / CRF receptor 2 complex (human) (assay: activators of CRF-R2 with CRF-BP – cell-based, HEK293, calcium dye fluorescence, uHTS, primary screen (AID 588473;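 further: plate controls were neutral control wells without compound for no effect and CRF at EC100 for full effect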)). Conditions: calcium dye fluorescence (FLIPR), at 13.2 µM, hits give high values, percent of saturating CRF peptide response.

activation, inactive:
CC1Cc2nc(SCC(=O)Nc3ccccc3F)n(C)c(=O)c2S1 (stereo not given) -2.32%
COc1ccc(-c2nnc(NC(=O)CS(=O)(=O)c3ccc(Cl)cc3)o2)c(OC)c1 -1.55%
Cc1c(NC(=O)C(=O)N/N=C/c2cccs2)c(=O)n(-c2ccccc2)n1C 4.78%
COC(=O)C1(O)CC(C(C)C)=NN1C(=O)c1ccc(Cl)cc1 (stereo not given) 0.23%
COc1ccc(C)cc1NC(=O)CSc1nc(SC)ns1 -0.91%
CCCCCCCCNS(=O)(=O)CCNC1CCCCC1 -0.59%
CCSc1nc2c(c(=O)[nH]1)C(c1cccnc1)C(C(=O)OC(C)C)=C(C)N2 (stereo not given) -11.6%
CC(C)c1ccc(NC(=O)Cn2ncc3ccccc32)cc1 -4.37%
CC1CC1C(=O)OCC(=O)Nc1cccc(F)c1 (stereo not given) 1.09%
COCCCNC(=S)NC(=O)c1ccc([N+](=O)[O-])cc1 -0.87%
CC/C(=N\O)C(C)(C)/[N+]([O-])=C/c1ccc(Br)cc1 0.05%
CCN(CC)c1ccc(C(=O)N/N=C(\C)c2cccc(OC)c2)cc1 0.09%
CC(C(=O)N1CCN(c2ccccc2F)CC1)c1ccc([N+](=O)[O-])cc1 (stereo not given) -0.08%
O=C(NNC(=S)Nc1ccc(Br)cc1Cl)c1ccco1 -1.64%
C[C@H]1NS(=O)(=O)c2cc(Cl)ccc2O[C@@H]1c1ccccc1 -0.01%
N#Cc1cccc(CSc2ncnc(N)n2)c1 -1.54%
CCOCCc1c(O)nc(SCC(=O)NCc2ccco2)[nH]c1=O 0.28%
COc1cccc2cc(S(=O)(=O)c3ccc(C)cc3)/c(=N/NS(=O)(=O)c3ccc(C)cc3)oc12 2.38%
NC(N)=Nc1nc2ccc(Br)cc2c(=O)[nH]1 -1.35%
Cc1cccn2c(=O)c3cc(C#N)c(=O)n(CCCN4CCOCC4)c3nc12 2.16%
O=C(NC(=S)NC1CCS(=O)(=O)C1)c1cccc([N+](=O)[O-])c1 (stereo not given) 0.96%
O=C(NC(=O)N1CCOCC1)c1ccccc1 5.54%

activation, active:
COc1ccc(C(=O)NC(=S)NNC(=O)CCc2ccccc2)cc1 68.5%
Cc1nn(C)cc1N1C(=O)c2cccc3c(N)ccc(c23)C1=O 200%
Cc1ccc(Cl)cc1N1CCN(C(=O)c2cccc3c(=O)c(C)c(-c4ccccc4)oc23)CC1 63.6%
